hiPSC survival – increases survival of single human iPS cells | survival enhancement, % at 20 µM | hiPSC single-cell survival, ATPlite luminescence; 100% = ROCK inhibitor wells, 0% = DMSO | AID 602274 | hit rate 0.044% among 360,000; in the data active means survival enhancement above about 18%;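 further: cells exposed to compounds for 16 hours before the ATP read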
ABCB6 inh 2 – blocks the human ABCB6 transporter; Q9NP58; K562-ABCB6 porphyrin accumulation, flow cytometry, 1 h; stronger effect = lower value; hit rate 0.19% among 360,000; fluorescence ratio to DMSO, % at 10 µM;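 active means fluorescence ratio to DMSO below 75%, the collection mean minus 3 SD; inconclusive means too few cells collected in the well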;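 further: signal is porphyrin accumulated inside mitochondria; 100% equals median channel fluorescence of DMSO control wells; lower ratio means ABCB6 inhibition with less porphyrin fluorescence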
Target sequence (Q9NP58 whole entry, looked up): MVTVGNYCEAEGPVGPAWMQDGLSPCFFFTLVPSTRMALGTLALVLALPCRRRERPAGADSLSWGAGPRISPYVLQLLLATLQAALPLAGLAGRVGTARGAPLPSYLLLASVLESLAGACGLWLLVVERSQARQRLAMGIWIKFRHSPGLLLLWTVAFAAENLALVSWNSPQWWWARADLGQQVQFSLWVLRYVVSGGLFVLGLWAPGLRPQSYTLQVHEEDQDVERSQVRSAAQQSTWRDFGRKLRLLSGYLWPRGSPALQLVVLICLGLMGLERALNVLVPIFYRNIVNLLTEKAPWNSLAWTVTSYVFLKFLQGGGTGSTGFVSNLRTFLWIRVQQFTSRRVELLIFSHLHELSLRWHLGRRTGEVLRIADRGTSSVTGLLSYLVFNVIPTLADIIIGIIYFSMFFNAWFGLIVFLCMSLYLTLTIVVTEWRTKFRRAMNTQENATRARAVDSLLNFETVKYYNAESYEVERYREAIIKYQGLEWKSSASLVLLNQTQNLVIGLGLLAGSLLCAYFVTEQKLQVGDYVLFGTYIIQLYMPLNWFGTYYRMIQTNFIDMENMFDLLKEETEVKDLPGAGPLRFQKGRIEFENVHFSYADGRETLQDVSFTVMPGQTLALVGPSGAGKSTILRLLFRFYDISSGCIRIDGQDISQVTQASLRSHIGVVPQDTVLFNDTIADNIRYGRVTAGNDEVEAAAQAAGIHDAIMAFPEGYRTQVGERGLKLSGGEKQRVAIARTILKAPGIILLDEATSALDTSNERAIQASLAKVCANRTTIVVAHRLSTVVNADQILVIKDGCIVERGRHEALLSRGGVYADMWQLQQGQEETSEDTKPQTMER
MIN6 prolif – MIN6 beta-cell proliferation induction; MIN6 cells proliferation, ATPlite luminescence, 48 h; cells starved in 0.2% serum; 100% = growth in 10% serum; proliferation, % at 10 µM; hit rate 0.29% among 330,000;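 active means compounds whose signal lies at least 3.5 SD above the mean of all wells on their plate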;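 further: 0% = DMSO-treated cells in low-serum medium and 100% = 10% serum control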
Myeloid diff MLP – promotes myeloid progenitor differentiation. ER-HoxA9 myeloid progenitors, lysozyme-GFP differentiation, flow cytometry. calls only at 10 µM. hit rate 1% among 360,000;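 active means normalized GFP-positive differentiation at or above the plate's own cutoff, the solvent-only control mean plus 3 SD; inconclusive means no clear call, values can overlap the other calls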;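 further: cells exposed to compound for four days before flow analysis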
Cardio protect – modulators protecting cardiomyocytes from myocardial damage; H9c2 cardiomyocytes, H2O2 injury protection, ATPLite, 2 h; protection from H2O2 cell death, % at 20 µM; hit rate 0.63% among 360,000;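 active means compounds giving at least 50% protection of heart cells from peroxide-induced death in the single-dose screen, raw or plate-pattern-corrected value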;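 further: 0% = DMSO wells with peroxide and 100% = DMSO wells without peroxide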
The depositor's hits bear a star. Rows were chosen to be rich in hits. Some 2.2% of all compounds tested hit in one or more screens of this group.

For O=C(O)C1CCCCN1S(=O)(=O)c1ccccc1 (centres undefined) the results were hiPSC survival -1, ABCB6 inh 2 111, MIN6 prolif 0, Myeloid diff MLP inactive and Cardio protect -14.
Cc1ccc(OCC(=O)NNC(=O)c2ccc(F)c(S(=O)(=O)N3CCOCC3)c2)cc1C was read as hiPSC survival -2, ABCB6 inh 2 98, Myeloid diff MLP inactive and Cardio protect 3.
COc1cc(C2=NOC(C(=O)Nc3ccc(C)cc3)C2)cc(OC)c1OC (centres undefined) was read as hiPSC survival 1, ABCB6 inh 2 100, MIN6 prolif -1, Myeloid diff MLP inactive and Cardio protect -5.
Screening O=c1c2ccccc2nc(SCc2cn3ccsc3n2)n1-c1ccccc1F returned hiPSC survival -1, ABCB6 inh 2 101, MIN6 prolif 4, Myeloid diff MLP inactive and Cardio protect 10.
Cn1c(C(=O)Nc2ccc3c(c2)OCCO3)cc2c(=O)n(C)c3ccccc3c21 was read as hiPSC survival 2, ABCB6 inh 2 99, MIN6 prolif -3, Myeloid diff MLP inconclusive and Cardio protect 95*.
`O=C1/C(=C/c2ccncc2)CCC/C1=C\c1ccncc1` gave hiPSC survival 90*, ABCB6 inh 2 106 and Cardio protect -12.
CCN(CC)CCNC(=O)C12CC3CC(CC(C3)C1)C2 was read as hiPSC survival 0, ABCB6 inh 2 98, MIN6 prolif 1, Myeloid diff MLP active and Cardio protect 9.
Screening COc1ccc(C2c3ccc(O)cc3Oc3ncn4nc(-c5cccnc5)nc4c32)cc1OC (centres undefined) returned hiPSC survival -1, ABCB6 inh 2 99, MIN6 prolif -5, Myeloid diff MLP active and Cardio protect 42.
`Cc1ccc(N(Cc2ccccc2F)S(C)(=O)=O)c(C)c1` gave hiPSC survival -2, ABCB6 inh 2 97, MIN6 prolif 0, Myeloid diff MLP inactive and Cardio protect -5.
Cc1ccc(OCC(=O)Nc2nc(-c3ccccn3)cs2)c(C)c1 was read as hiPSC survival 0, ABCB6 inh 2 99, MIN6 prolif -7, Myeloid diff MLP inactive and Cardio protect 53*.
Screening Oc1ccc2oc3c(c2c1C=NCc1ccncc1)CCCC3 returned hiPSC survival 2, ABCB6 inh 2 92, MIN6 prolif -6, Myeloid diff MLP inactive and Cardio protect 67*.
`C=CCc1cccc(/C=N/NC(=O)c2ccc3nc[nH]c3c2)c1O` gave hiPSC survival 0, ABCB6 inh 2 99, MIN6 prolif -7, Myeloid diff MLP inactive and Cardio protect 50*.
Screening CCCCCCCCCC(=O)N/N=C(\C)c1cccnc1 returned hiPSC survival -2, ABCB6 inh 2 98, MIN6 prolif -4, Myeloid diff MLP inactive and Cardio protect -21.
O=C(Cc1cn(Cc2cccc(Cl)c2)c2ccccc12)N1CCCC1 was read as hiPSC survival 0, ABCB6 inh 2 95, MIN6 prolif -3, Myeloid diff MLP inactive and Cardio protect -3.
`O=S(=O)(NCc1ccc(C(F)(F)F)cc1)c1ccc(-n2cnnn2)cc1` gave hiPSC survival 0, ABCB6 inh 2 99, MIN6 prolif 1, Myeloid diff MLP active and Cardio protect -1.
`c1cc(-c2n[nH]c(-c3ccncc3)n2)ccn1` gave hiPSC survival 0, ABCB6 inh 2 96, Myeloid diff MLP inactive and Cardio protect -3.
`O=C(Nc1nnc(-c2ccncc2)o1)c1ccc(Br)s1` gave hiPSC survival 0, ABCB6 inh 2 110, MIN6 prolif -5, Myeloid diff MLP inactive and Cardio protect 36.
`O=C(CSc1ccc(-c2ccccn2)nn1)N1CCCc2ccccc21` gave hiPSC survival 0, ABCB6 inh 2 99, MIN6 prolif -1, Myeloid diff MLP inactive and Cardio protect 52*.
Screening CCSc1ncc(Cl)c(C(=O)Nc2ccc(S(=O)(=O)Nc3ncccn3)cc2)n1 returned hiPSC survival 0, ABCB6 inh 2 108, MIN6 prolif -2, Myeloid diff MLP inactive and Cardio protect 5.
`Cc1ccc(S(=O)(=O)N2CCN(C(=O)CCc3nc4ccccc4c(=O)[nH]3)CC2)c(C)c1` gave hiPSC survival 0, ABCB6 inh 2 99, MIN6 prolif -2, Myeloid diff MLP inactive and Cardio protect 72*.
